From PubChem BioAssay (NCI)
Where “and” joins values, the source holds several entries; their conditions need not be identical. Equal entries are not always repeated. About 83,000 compounds went through this panel and 20% of them were active in at least one assay; those are over-represented in the sample as a whole.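 Note: values are percent growth. 100 is the growth of untreated cells, values between 100 and 0 indicate rising inhibition; between -100 and 0 indicates cell death.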 Calls of active or inactive are those of the source. The calls were made as follows: active = growth percent below 10; inactive = the rest.

Experiments:
Assay in all cases: NCI-60 one-dose screen, 48 h (100 = growth as untreated, 0 = no growth, -100 = all killed)
Conditions in all cases: 10 µM unless noted
SK-MEL-2 melanoma = tested on: SK-MEL-2 melanoma
SN12C renal = tested on: SN12C renal
UO-31 renal = tested on: UO-31 renal
TK-10 renal = tested on: TK-10 renal
ACHN renal = tested on: ACHN renal
CAKI-1 renal = tested on: CAKI-1 renal
A498 renal = tested on: A498 renal
CCRF-CEM leukemia = tested on: CCRF-CEM leukemia
MOLT-4 leukemia = tested on: MOLT-4 leukemia
SR leukemia = tested on: SR leukemia
RPMI-8226 leukemia = tested on: RPMI-8226 leukemia
OVCAR-8 ovarian = tested on: OVCAR-8 ovarian
OVCAR-5 ovarian = tested on: OVCAR-5 ovarian
OVCAR-4 ovarian = tested on: OVCAR-4 ovarian
SK-OV-3 ovarian = tested on: SK-OV-3 ovarian
IGROV1 ovarian = tested on: IGROV1 ovarian
OVCAR-3 ovarian = tested on: OVCAR-3 ovarian
HS 578T breast = tested on: HS 578T breast
NCI/ADR-RES ovarian = tested on: NCI/ADR-RES ovarian
EKVX NSCLC = tested on: EKVX NSCLC

Row | Structure (SMILES) | growth (SK-MEL-2 melanoma) | growth (SN12C renal) | growth (UO-31 renal) | growth (TK-10 renal) | growth (ACHN renal) | growth (CAKI-1 renal) | growth (A498 renal) | growth (CCRF-CEM leukemia) | growth (MOLT-4 leukemia) | growth (SR leukemia) | growth (RPMI-8226 leukemia) | growth (OVCAR-8 ovarian) | growth (OVCAR-5 ovarian) | growth (OVCAR-4 ovarian) | growth (SK-OV-3 ovarian) | growth (IGROV1 ovarian) | growth (OVCAR-3 ovarian) | growth (HS 578T breast) | growth (NCI/ADR-RES ovarian) | growth (EKVX NSCLC)
1 | Cc1cc2nc3ccc(=[N+](C)C)cc-3sc2cc1N | -33.5% (active) and 20.3% (inactive) | -65.9% (active) and -66.4% (active) | 8.95% (active) and 36.6% (inactive) | -12.3% (active) and 14.7% (inactive) | -73.1% (active) and 9.45% (active) | 12% (inactive) and 27.6% (inactive) | 74.9% (inactive) and 65.4% (inactive) | -7.13% (active) and -12.1% (active) | -10.7% (active) and -19.8% (active) | -4.11% (active) | -10.3% (active) and -38.2% (active) | 4.72% (active) and 7.29% (active) | -57.5% (active) and -0.424% (active) | 8.09% (active) | 8.62% (active) and 45.8% (inactive) | -55.6% (active) and 10.3% (inactive) | -15.2% (active) and -44% (active) | 41.1% (inactive) and -0.376% (active) | 1.81% (active) and 2.67% (active) | –
2 | CN1C2C=CC(=O)C1C1C(=O)N(c3ccccc3)C(=O)C12 (stereo not drawn) | 46.2% (inactive) | 60.2% (inactive) | 53.9% (inactive) | 78.9% (inactive) | 63.9% (inactive) | 28% (inactive) | 106% (inactive) | 50.5% (inactive) | 74.4% (inactive) | 67.5% (inactive) | 37.5% (inactive) | 69.9% (inactive) | 102% (inactive) | 76.4% (inactive) | 105% (inactive) | -9.22% (active) | 47.1% (inactive) | – | 92.6% (inactive) | –
3 | OCc1ccccc1F | 26.3% (inactive) | 84.5% (inactive) | 84.7% (inactive) | 107% (inactive) | 6.49% (active) | 18.7% (inactive) | 98.5% (inactive) | 83.9% (inactive) | 91.8% (inactive) | 92.6% (inactive) | 106% (inactive) | 83.3% (inactive) | 76.9% (inactive) | 97.5% (inactive) | 87% (inactive) | 85.7% (inactive) | 132% (inactive) | 109% (inactive) | 75.7% (inactive) | –
4 | CCCC(=O)Oc1ccc2ccccc2c1 | 104% (inactive) | 97% (inactive) | 76.8% (inactive) | 103% (inactive) | 99% (inactive) | 103% (inactive) | 103% (inactive) | 90.2% (inactive) | 92.3% (inactive) | 110% (inactive) | 94.4% (inactive) | 94.6% (inactive) | 117% (inactive) | 105% (inactive) | 91.8% (inactive) | 106% (inactive) | 113% (inactive) | 92.7% (inactive) | 102% (inactive) | –
5 | O=C1c2ccccc2CN1c1ccccc1 | 70.6% (inactive) | 90.5% (inactive) | 121% (inactive) | 94.3% (inactive) | 99% (inactive) | 102% (inactive) | 101% (inactive) | 106% (inactive) | 85.2% (inactive) | 84.5% (inactive) | 107% (inactive) | 104% (inactive) | 98% (inactive) | 99.3% (inactive) | – | 123% (inactive) | 108% (inactive) | 115% (inactive) | 105% (inactive) | –
6 | O=C(c1ccncc1)c1c(Cc2ccccc2)ccc2ccccc12 | 69.7% (inactive) | 90.6% (inactive) | 64.5% (inactive) | 107% (inactive) | 93.8% (inactive) | 73.8% (inactive) | – | 103% (inactive) | 94.6% (inactive) | 107% (inactive) | 85.1% (inactive) | 82.5% (inactive) | 87.5% (inactive) | 82.7% (inactive) | 120% (inactive) | – | 98% (inactive) | 95.3% (inactive) | 88.2% (inactive) | –
7 | Cc1ccc(N)cc1S(=O)(=O)O | 120% (inactive) | 103% (inactive) and 106% (inactive) | – | 75% (inactive) and 135% (inactive) | 101% (inactive) and 118% (inactive) | 96.8% (inactive) and 106% (inactive) | 113% (inactive) | 60.6% (inactive) and 109% (inactive) | 94.4% (inactive) | 89.6% (inactive) and 90.4% (inactive) | 103% (inactive) and 102% (inactive) | 108% (inactive) and 100% (inactive) | 108% (inactive) and 125% (inactive) | 104% (inactive) | – | 109% (inactive) and 113% (inactive) | 108% (inactive) and 117% (inactive) | 100% (inactive) and 94.9% (inactive) | 106% (inactive) and 113% (inactive) | –
8 | CCOCCC(=O)O | – | 103% (inactive) | 102% (inactive) | 103% (inactive) | 110% (inactive) | 102% (inactive) | 80.1% (inactive) | 98.9% (inactive) | 116% (inactive) | 109% (inactive) | 107% (inactive) | 109% (inactive) | 101% (inactive) | 104% (inactive) | 102% (inactive) | 114% (inactive) | 115% (inactive) | – | 107% (inactive) | –
9 | O=[N+]([O-])c1ccc(N2CCN=N2)cc1 | – | 88.9% (inactive) | 64.3% (inactive) | 85.5% (inactive) | 64.9% (inactive) | – | 72.3% (inactive) | 91.2% (inactive) | 90.8% (inactive) | 78.6% (inactive) | 92.7% (inactive) | 88% (inactive) | 87.7% (inactive) | 95.9% (inactive) | 89.6% (inactive) | 96.1% (inactive) | 99.8% (inactive) | 101% (inactive) | 100% (inactive) | 85.7% (inactive)
10 | CCC(C)(O)CCC(C)(O)CC (stereo not drawn) | – | 108% (inactive) | 91% (inactive) | 103% (inactive) | 111% (inactive) | 101% (inactive) | 114% (inactive) | 101% (inactive) | 102% (inactive) | 97.4% (inactive) | 108% (inactive) | 102% (inactive) | 114% (inactive) | 111% (inactive) | 99% (inactive) | 103% (inactive) | 107% (inactive) | 108% (inactive) | 99.2% (inactive) | 99.4% (inactive)
11 | O=C(O)c1cccc(Br)c1 | – | 104% (inactive) | – | 108% (inactive) and 93.6% (inactive) | 107% (inactive) and 108% (inactive) | 102% (inactive) and 99% (inactive) | 99.8% (inactive) and 83% (inactive) | 99.7% (inactive) and 101% (inactive) | 85.9% (inactive) and 96.2% (inactive) | 90.2% (inactive) and 100% (inactive) | 103% (inactive) and 104% (inactive) | 108% (inactive) and 100% (inactive) | 100% (inactive) and 98.7% (inactive) | 99.5% (inactive) and 105% (inactive) | 104% (inactive) and 106% (inactive) | 105% (inactive) and 104% (inactive) | 100% (inactive) and 105% (inactive) | – | 98.1% (inactive) and 106% (inactive) | 105% (inactive) and 101% (inactive)
12 | Cc1c(O)nc(N)[nH]c1=O | – | 109% (inactive) | – | 126% (inactive) | 108% (inactive) | 110% (inactive) | 109% (inactive) | 90.1% (inactive) | 102% (inactive) | 125% (inactive) | 100% (inactive) | 101% (inactive) | 106% (inactive) | 118% (inactive) | 112% (inactive) | 118% (inactive) | 121% (inactive) | 101% (inactive) | 102% (inactive) | 106% (inactive)
13 | COCCCNC1=C(C#N)C(=O)NC(c2cccs2)S1 (stereo not drawn) | – | 93% (inactive) | 76.3% (inactive) | 92.5% (inactive) | 97.5% (inactive) | 92.7% (inactive) | 133% (inactive) | 114% (inactive) | 172% (inactive) | 113% (inactive) | 122% (inactive) | 113% (inactive) | 109% (inactive) | 93% (inactive) | 101% (inactive) | 119% (inactive) | 118% (inactive) | 112% (inactive) | 110% (inactive) | 84% (inactive)
14 | Oc1ccc(O)c(-c2ccccc2)c1 | – | 68% (inactive) | – | 96.8% (inactive) | 74.1% (inactive) | 74.6% (inactive) | 132% (inactive) | 10.1% (inactive) | 20.7% (inactive) | 4.96% (active) | 42% (inactive) | 62.9% (inactive) | 102% (inactive) | 53.8% (inactive) | 83.3% (inactive) | 47% (inactive) | 20.5% (inactive) | 76.5% (inactive) | 50.6% (inactive) | 77.7% (inactive)
